# Source: PubChem (several laboratories)
# In the library only some 27% were active in any assay of this set; here they are far more common.
# sEH inh = soluble epoxide hydrolase inhibitors, primary screen, biochemical, human sEH; recombinant human sEH enzymatic activity assay; Bifunctional epoxide hydrolase 2 (Homo sapiens), P34913; inhibition, % at 2 µM; actives 0.34% (n = 91,000); in the data active means inhibition above about 80%
# CYP2C9 inhib = blockers of cytochrome P450 2C9 activity – biochemical, luminescence, ADME assay, primary screen | CYP2C9 Supersomes, luciferin-H conversion | P11712 | actives 20% (n = 96,000) | inhibition, % at 5 µM | AID 777, 2007;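 active means blocking of liver enzyme CYP2C9 beyond about 50% at 5 µM, limit read from the data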
# CYP2C19 act = human CYP2C19 activators, primary screen, biochemical, luminescence; recombinant CYP2C19, luciferin-H EGE luminescence; active compounds read high; 0 = fully inhibited enzyme, 1 = untreated enzyme; activation factor at 5 µM; 96,000 tested, under 10 active; AID 1025, 2008;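 active means activation factor of at least 2 at 5 µM in the primary screen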;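 further: 0 = wells with 2.5 mM tranylcypromine and 1 = vehicle-only wells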
# Target sequence (P33261 whole entry, looked up): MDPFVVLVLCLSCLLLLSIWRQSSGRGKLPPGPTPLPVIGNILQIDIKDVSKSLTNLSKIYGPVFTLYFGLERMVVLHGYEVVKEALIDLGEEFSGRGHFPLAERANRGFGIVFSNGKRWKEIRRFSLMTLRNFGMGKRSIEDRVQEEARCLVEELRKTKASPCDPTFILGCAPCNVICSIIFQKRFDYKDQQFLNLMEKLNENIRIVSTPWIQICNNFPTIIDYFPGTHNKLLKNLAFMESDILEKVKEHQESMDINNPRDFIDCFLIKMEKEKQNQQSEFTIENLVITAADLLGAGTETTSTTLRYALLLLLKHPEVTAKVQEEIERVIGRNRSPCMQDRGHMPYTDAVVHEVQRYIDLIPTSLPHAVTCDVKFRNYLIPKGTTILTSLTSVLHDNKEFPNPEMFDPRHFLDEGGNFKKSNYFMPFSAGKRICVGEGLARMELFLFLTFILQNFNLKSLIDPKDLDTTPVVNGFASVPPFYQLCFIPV
# CYP2C9 activ = human CYP2C9 activators, primary screen, biochemical, luminescence; actives 1.4% (n = 96,000); Cytochrome P450 2C9 (Homo sapiens), P11712; recombinant CYP2C9, luciferin-H conversion; active compounds read high; factor 1 = untreated enzyme, 0 = blocked; activation factor at 5 µM;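 active means activation factor of 2 or more for CYP2C9 at a 5 µM dose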;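 further: 0 = sulfaphenazole-blocked wells and 1 = vehicle-only wells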
# sEH activator = soluble epoxide hydrolase activators, primary screen, biochemical, human sEH; AID 717, 2007; Bifunctional epoxide hydrolase 2 (Homo sapiens), P34913; activation, % at 2 µM; purified human sEH enzymatic activity, activator screen; actives 0.04% (n = 91,000); in the data active means activation above about 37%
# CYP2C19 inh = blockers of cytochrome P450 2C19 activity – biochemical, luminescence, ADME assay, primary screen | P33261 | CYP2C19 Supersomes, luciferin-H EGE luminescence, 30 min | inhibition, % at 5 µM | actives 21% (n = 96,000);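 active means CYP2C19 inhibition above a set limit at 5 µM in the primary screen, cut at about 50% in these data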;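 further: plate controls were negative control wells for no effect and 2.5 mM tranylcypromine positive control for full effect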
# * hit, by the source's call; · = no result given.
SMILES,sEH inh,CYP2C9 inhib,CYP2C19 act,CYP2C9 activ,sEH activator,CYP2C19 inh
CCCCNC(=O)c1onc(CSc2ccccc2CC)c1C(=O)O,8,72*,0.8,0.3,-3,16
NS(=O)(=O)c1ccc(CCNC(=O)[C@@H]2CCCN2S(=O)(=O)c2ccccc2F)cc1,9,61*,1,0.4,-9,-2
CC/C(=C\C(=O)c1cccnc1)Nc1ccc(C)c(C)c1,·,58*,0.3,0.4,·,71*
CS(=O)(=O)Cc1nc2ccccc2oc1=O,-1,45,0.4,0.6,1,64*
COc1ccccc1-n1cnc2cc(NC(=O)c3ccco3)ccc21,6,-6,0.3,1.1,-6,65*
CCOC(=O)CCCNC(=O)CCCNC(=O)C(c1ccccc1)c1ccccc1,6,·,·,·,-8,·
c1ccc(-n2nnnc2SCc2cccc(CSc3nnnn3-c3ccccc3)n2)cc1,1,·,·,·,2,·
Cn1cc(S(=O)(=O)N2CCc3ccccc3C2)c(=O)n(C)c1=O,6,-16,0.8,1.2,-7,20
O=C(c1ccccc1)c1cc2ccccc2o1,-3,17,0.7,0.8,2,35
CCC(=O)c1ccc(O)c(CC=C(C)C)c1,-5,64*,0.4,0.4,8,58*
Cc1ccc(Oc2cc(C#N)c(C#N)cc2-n2nnc3ccccc32)cc1C,-10,-20,1.2,1.2,6,-22
CCCCOc1cccc(-c2nnc(N)s2)c1,-3,23,0.7,0.8,8,31
CCOC(=O)/C(N=Nc1ccc(F)cc1)=C(/O)c1ccc([N+](=O)[O-])cc1,8,16,0.8,0.8,-6,18
CCOC(=O)c1cc(-c2ccc(OC)cc2)nc2c1c(C)nn2CCC#N,4,19,0.8,0.8,-4,18
Cc1ccc(C(C#N)c2ccc3c(C(F)(F)F)cc(C(F)(F)F)nc3n2)cc1 (stereo not drawn),8,84*,0.8,0.2,-8,24
C=CCONC(=O)c1cc(OCC(F)(F)F)ccc1OCC(F)(F)F,-4,87*,0.7,0.1,3,29
Fc1ccccc1CSc1nc2ncc(Br)cc2[nH]1,-4,78*,0.1,0.2,7,87*
CCc1ccc(-c2cc(C(=O)N3N=C(C(F)F)CC3(O)C(F)F)c3ccccc3n2)cc1 (stereo not drawn),1,78*,0.8,0.2,0,22
COc1cccc(OCCNc2cc(N3CCCCC3)ccc2[N+](=O)[O-])c1,-10,70*,0.7,0.3,11,26
C=CCn1c(SCn2nnc3ccccc3c2=O)nnc1-c1ccc(Br)cc1,8,75*,0.2,0.2,-9,76*
CCCCCCn1c(C(C)NC(=O)c2ccco2)nc2ccccc21 (stereo not drawn),-11,56*,0.6,0.4,11,42
CC(=O)N1c2c(cc(Br)cc2S(=O)(=O)N2CCN(C(=O)c3ccco3)CC2)CC1C (stereo not drawn),0,·,·,·,-2,·
COc1ccccc1NC(=O)c1nnn(CC(=O)Nc2ccccc2)c1N,9,·,·,·,-10,·
COCCNC(=O)c1ccccc1NS(=O)(=O)c1ccc(Br)s1,2,91*,0.3,0.1,-2,72*
CC(SC1CCCC1)C(=O)NC(C)(C#N)C(C)C (stereo not drawn),-3,6,0.8,0.9,2,16
SMILES,sEH inh,CYP2C9 inhib,CYP2C19 act,CYP2C9 activ,sEH activator,CYP2C19 inh
Cc1c(C(=O)N(C)C)sc(NC(=O)c2cc([N+](=O)[O-])cc([N+](=O)[O-])c2)c1C#N,1,47,1,0.5,1,0
COc1ccc(S(=O)(=O)NNC(=O)c2csc(-n3nc(C)cc3C(F)(F)F)n2)cc1,-7,49,0.8,0.5,9,16
Cc1ccc(OC(C)C)c(CN(CCO)CCO)c1,-5,-4,1,1,6,0
O=C(CN1CCN(C(=O)c2cccs2)CC1)NC1CCCCC1,27,38,0.8,0.6,-26,15
CC1=C(SCCC#N)S/C(=C2\SC(C)=C(SCCC#N)S2)S1,6,-2,1,1,-5,-4
COC(CNc1cc(=O)oc2ccccc12)OC,-1,4,0.9,1,-1,13
Oc1ccc2ccccc2c1C=Nc1cc(C(F)(F)F)ccc1N1CCCC1,-15,30,1,0.7,15,-1
C/C(=C\c1ccco1)C1C(C#N)=C(N)OC2=C1C(=O)CC(C)(C)C2 (stereo not drawn),3,91*,0.1,0.1,-4,93*
Cn1c(SCC(=O)Nc2ccc(F)cc2F)nnc1-c1cccnc1,·,19,0.9,0.8,·,12
O=C(NCCN1CCOCC1)C1CCN(Cc2ccccc2O)CC1,8,8,1.2,0.9,-9,-16
Cc1ccc(S(=O)(=O)NCC(=O)Nc2ccc(C(F)(F)F)cc2)cc1,-8,9,0.8,0.9,10,24
COc1cccc(CNc2ccc(N3CCCCC3)cc2)c1OC,-2,-150,0.2,2.5*,8,80*
CCOc1ccc(C2OC34CCCCC3C(C#N)(C#N)C2(C#N)C(=N)O4)cc1OC (stereo not drawn),5,-11,0.9,1.1,-8,8
CCC(C)(C)n1nnnc1C(c1ccc(C)cc1)N1CCC(C)CC1 (stereo not drawn),2,11,0.7,0.9,-1,33
Cc1nc2nc[nH]n2c(=O)c1CCC(C)C,-5,25,0.9,0.8,5,10
Cc1ccc(CN2CCS(=O)(=O)CC2)cc1,-8,39,0.3,0.6,6,66*
N#CC(c1ccc(Cl)cc1)c1ccc(Cl)nn1 (stereo not drawn),4,5,0.5,0.9,-6,53*
COC(=O)c1ccc(C)c(NS(=O)(=O)c2ccc3c(c2)OCCO3)c1,-16,62*,0.1,0.4,14,91*
Cc1cccc(N(CC(O)CON=C2c3ccccc3-c3ccccc32)S(C)(=O)=O)c1 (stereo not drawn),-3,99*,0,0,3,98*
CCCc1nnc(NC(=O)CC(=O)Nc2ccccc2C(=O)O)s1,-8,-12,0.8,1.1,8,16
C[C@H](N)c1nnc(SCC(=O)c2ccc(Cl)cc2)o1,-9,7,0.7,0.9,9,35
O=c1oc2ccccc2cc1-c1cn2cccnc2n1,2,25,0.4,0.8,-3,57*
